The source of these data is PubChem BioAssay AID1851 (National Center for Advancing Translational Sciences (NCATS), 2009).

Values joined by “and” are separate entries in the source; they are usually repeats but may differ in a detail not shown here. Equal values may be shown once. Among all 16,000 compounds or so, about 5,100 (32%) were called active. About 25% were inconclusive and are not listed. Calls come from the whole dose curve; as a rule, active = well fitted curve in the direction sought with a large enough effect; inconclusive = small, poorly fitted or top-dose-only effect, or effect the other way; inactive = no such curve, though single readings can be large or run the other way. Some of the results follow. Peptide text beside a SMILES is read from it.
% is set by controls: 0 for no effect and ±100 for the full control effect.

Chain of Cytochrome P450 3A4 (Homo sapiens) (P08684 whole entry, looked up): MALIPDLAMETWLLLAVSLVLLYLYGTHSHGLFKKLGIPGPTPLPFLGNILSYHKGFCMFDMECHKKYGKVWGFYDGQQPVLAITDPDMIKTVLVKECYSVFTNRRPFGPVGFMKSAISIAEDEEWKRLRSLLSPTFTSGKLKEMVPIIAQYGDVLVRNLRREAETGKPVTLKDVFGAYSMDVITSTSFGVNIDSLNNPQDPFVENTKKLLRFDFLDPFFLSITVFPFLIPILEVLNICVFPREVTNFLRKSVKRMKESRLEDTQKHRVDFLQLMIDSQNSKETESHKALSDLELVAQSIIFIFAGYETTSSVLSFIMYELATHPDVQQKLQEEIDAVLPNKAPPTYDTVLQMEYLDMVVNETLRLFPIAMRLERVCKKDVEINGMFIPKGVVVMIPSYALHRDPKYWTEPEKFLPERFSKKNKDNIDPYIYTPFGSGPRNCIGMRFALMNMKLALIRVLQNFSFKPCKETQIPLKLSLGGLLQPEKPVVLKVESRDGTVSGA

The assay concerns the target Cytochrome P450 3A4 (Homo sapiens) (UniProt P08684). Description: Cytochrome panel assay with activity outcomes. The following applies: recombinant CYP, pro-luciferin dealkylation, luminescence, p450-cyp3a4; series mostly up to 57.1 µM; activity, negative = inhibition: at the top concentration.
`Cc1ccccc1/C=C\C1=NCCN1`: the AC50 entry was “inactive”.
For `Cc1cc(C(=O)OC2CCOC2=O)c2ccccc2n1` (stereo not given), the activity, negative = inhibition is -7.34% [at 11.4 µM] (inactive).
In the case of `CN1CCN(C(=O)c2ccc(COc3ccc(C(C)(C)C)cc3)o2)CC1`, the activity, negative = inhibition was -9.09% [at 2.29 µM] (inactive).
For `CN(Cc1n[nH]c(=S)n1C)S(=O)(=O)c1ccccc1`, the “activity, negative = inhibition” value is -10.1% (inactive).
As to `Oc1c(Cl)cc(CN(Cc2cc(Cl)c(O)c(Cl)c2)C2CCCCC2)cc1Cl`, the activity, negative = inhibition is -4.66% [at 11.4 µM] (inactive).
As for `Cc1ccc2nc(NC(=O)COC(=O)CSc3nc(C)cc(C)n3)sc2c1`, the “activity, negative = inhibition” value is 21.9% (inactive).
Turning to `O=C(NCCN1CCOCC1)c1ccc2ccccc2c1`, the “activity, negative = inhibition” value is -4.73% (inactive).
As to `O=C(/C=C\NCC(=O)c1ccccc1)c1ccccc1`, the AC50 was 15.8 µM (active).
For the compound `COc1ccccc1CNc1ncnc2ccc(-c3ccoc3)cc12`, the AC50 was 15.8 µM (active).
Take `COc1cccc(-c2ccc3ncnc(NCc4cnc(C)cn4)c3c2)c1`: the AC50 is 7.94 µM (active).
`COc1ccc(C(C(=O)NCc2ccccc2)N(Cc2cccs2)C(=O)c2cnccn2)cc1` (stereo not given): the AC50 was 0.708 µM (active).
On to `N=C(N)CCNC(=O)[C@@H]1CCC(N)=N1`, for which the activity, negative = inhibition was -7.02% [at 11.4 µM] (inactive).
Regarding `N#Cc1cc2[nH]c(=O)c(=O)[nH]c2cc1[N+](=O)[O-]`, the “activity, negative = inhibition” value is -23% (inactive).
Still for that read-out and setting: in the case of `Cc1ccc(CONC(=O)/N=C/N(C)C)cc1` it was -12.6% (inactive).
Regarding `O=C(c1ccco1)N1CCC2(CCN(Cc3ccncc3)CC2)CC1`, the AC50 is 12.6 µM (active).
In the case of `Nc1c2c(nc3ccccc13)CCC[C@H]2O`, the “activity, negative = inhibition” value was -4.4% (inactive).
For the compound `CCc1cc2c(nc1CC)CCN(CC/C(C)=N/O[C@@H](C)c1cn([C@H](CO)Cc3ccccc3)nn1)C2`, the AC50 is 3.16 µM (active) and 3.98 µM (active).
Regarding `COc1ccc(C(=O)N2CCC[C@@]3(CCN(C(=O)Nc4cccc(C#N)c4)C3)C2)cc1`, the concentration at half-maximal activity (AC50) was 7.94 µM (active).
Take `CC(C)n1nnnc1SCC(=O)NCc1ccc2c(c1)OCO2`: the AC50 is 0.891 µM (active).
Same read-out and setting: the figure for `COc1cc(C(=O)NCCC(=O)NCc2ccc3c(c2)OCO3)cc(OC)c1OC` is 0.447 µM (active).
On to `CCC(C)NC(=O)CCS(=O)(=O)c1ccc(Br)s1` (stereo not given), for which the AC50 was 0.891 µM (active).
With `OCCN1CCN(C(=S)c2ccc(Br)cc2)CC1`, the “activity, negative = inhibition” value is 0.405% (inactive).
As for `COCCn1c(=O)c(-c2cc(F)cc(F)c2)nc2cnc(N3CCN(C)CC3)nc21`, the “activity, negative = inhibition” value is -6.67% (inactive).
For `COc1cc(OC)cc(C(=O)NC(=S)NCCc2ccccc2)c1`, the AC50 is 3.98 µM (active).
`C/C(=N\NC(=O)CC1N=C(Cc2ccccc2)NNC1=O)c1ccc(Cl)cc1Cl` (stereo not given): the AC50 is 1.26 µM (active).
In the case of `Cc1ccc2ccccc2c1CSc1nc(N)nc2c1ncn2CC(C)C`, the activity, negative = inhibition was -24.4% [at 11.4 µM] (inactive).
As to `COC(=O)c1c(-c2ccccc2)csc1NC(=O)CSc1ncnc2sc(C)c(C)c12`, the AC50 is 8.91 µM (active).
On to `CCOC(=O)C1=NNC2(c3ccc(Cl)cc3)C(=O)N(c3cc(C)cc(C)c3)C(=O)C12` (stereo not given), for which the AC50 is 2.24 µM (active).
For the compound `COc1ccc(-n2c(=O)c(-c3cccc(Cl)c3)nc3cncnc32)cc1`, the AC50 was 12.6 µM (active).
Take `COc1ccc(N2C(=O)CSC2c2cccc(F)c2)c(OC)c1` (stereo not given): the AC50 was 12.6 µM (active).
As for `CN1CCN(c2ncc3nc(-c4cn(C)c5ccccc45)c(=O)n(CCc4ccccc4)c3n2)CC1`, the AC50 was 15.8 µM (active).
Take `CCc1nc2c(c(SC)nn2-c2ccccc2)c(N)c1C(=O)OC`: the activity, negative = inhibition is -21.9% [at 11.4 µM] (inactive).
As to `COc1ncc2nc(-c3ccccc3)c(=O)n(C)c2n1`, the “activity, negative = inhibition” value was -25.8% (inactive).
Regarding `COC(=O)C(CC(C)C)NC(=O)C(N)Cc1ccccc1` (stereo not drawn) (H-Phe-Leu-OMe; configuration not given here), the AC50 is 14.1 µM (active).
Take `CC(C)(C)C(=O)[C@H]1[C@H](c2ccccc2)[C@@]2(N=C(c3ccccc3)OC2=O)C2c3ccccc3C=NN21` (stereo not given in full): the “activity, negative = inhibition” value was -20.3% [at 2.29 µM] (inactive).
The same measure, in the same setting: in the case of `COc1ccc(C(=O)Nc2ccc(NC(=O)c3ccco3)c(Cl)c2)cc1OC` it was -24% [at 11.4 µM] (inactive).
As for `COC(=O)c1cn(NC(=O)c2ccc(F)cc2)c(=O)c2ccccc12`, the activity, negative = inhibition is -2.1% [at 2.29 µM] (inactive).
`O=C1c2ccccc2-c2ccc(N(Cc3ccc(Br)cc3)Cc3ccc(Br)cc3)cc21`: the activity, negative = inhibition was 3.02% [at 11.4 µM] (inactive).
On to `Cc1cc2ccccc2n1CCNC(=O)C1CCCC1`, for which the AC50 is 4.47 µM (active).
In the case of `N[C@@H](Cc1[nH]nc2ccccc12)C(=O)O`, the activity, negative = inhibition is -7.68% [at 11.4 µM] (inactive).
Regarding `CN1CCCN(C)C1c1cc([N+](=O)[O-])ccc1O`, the activity, negative = inhibition is -5.36% [at 11.4 µM] (inactive).
Take `Cc1c(C)c2c(C)[nH]nc2oc1=O`: the activity, negative = inhibition is 4.7% [at 11.4 µM] (inactive).
As to `COc1cccc(/C=N/n2nnc3c(cnn3-c3ccccc3)c2=O)c1`, the “activity, negative = inhibition” value was 22% (inactive).
As for `N#Cc1cccc(-c2cc(-n3ccnc3)ncn2)c1`, the AC50 was 0.398 µM (active).
With `COc1cc2c(cc1OC)C(C(=O)Nc1ccccn1)C(c1cccnc1)N(C)C2=O` (stereo not given), the activity, negative = inhibition is -22% [at 11.4 µM] (inactive).
For `[N-]=[N+]=NC[C@@H]1O[C@@H](n2cnc3c(N)ncnc32)[C@@H]2O[C@@H]21`, the activity, negative = inhibition is -11.8% [at 11.4 µM] (inactive).
Still for that read-out and setting: the figure for `Cn1c(=O)n2n(c1=O)[C@H]1[C@H](O)[C@H]3O[C@H]3C(=O)[C@H]1CC2` is -16.9% [at 11.4 µM] (inactive); for `CCCC1CCC(c2ccc(C(N)=O)cc2)CC1` (stereo not given) it is -23.3% (inactive).
For the compound `COc1ccccc1NC(=O)C(C/C=C(\C)Cl)C(C)=O` (stereo not given), the AC50 was 14.1 µM (active).
On to `Clc1cccc(N/N=C/c2ccc(N3CCOCC3)cc2)c1`, for which the activity, negative = inhibition is -10.2% [at 2.29 µM] (inactive).
With `O=C(Nc1cccc2[nH]ncc12)c1ccc(F)cc1`, the AC50 was 15.8 µM (active).
For the compound `NC(N)=NC(N)=Nc1c(F)c(F)c(F)c(F)c1F`, the activity, negative = inhibition was -1.13% [at 11.4 µM] (inactive).
For the compound `CCCNC(=O)OC[C@@H]1O[C@H](CCO/N=C\[C@@H](C)[C@H](OCc2ccccc2)C(C)C)C=C[C@@H]1Oc1ccc(OC)cc1`, the AC50 was 3.98 µM (active).
In the case of `CN1[C@H](CC(=O)c2ccccc2)CCC[C@H]1C[C@H](O)c1ccccc1`, the “activity, negative = inhibition” value is -6.77% (inactive).
In the case of `Cc1cc(C=C(C#N)C#N)c(C)n1-c1ccccc1`, the “activity, negative = inhibition” value is 5.65% (inactive).
